PubChem BioAssay AID720650 (Broad Institute, 2013)
The source made the active and inactive calls. No rule for the calls is given here.

assay: Biochemical counterscreen for C difficile toxins, absence of UDPG, inhibitor dose response (AID 720650); details: series mostly up to 19.5 µM; activity change, negative = inhibition: at the top concentration

SMILES | activity change, negative = inhibition | AC50
COc1ccc(NC(=O)c2cc(C)nc3ccccc23)c(OC)c1 | -3.39% (inactive) | 
CCC(=O)Nc1ccc2c(c1)OC[C@H](C)N(C(=O)NC(C)C)C[C@H](C)[C@H](OC)CN(C)C2=O | -3.05% (inactive) | 
CC(OC(=O)c1cccnc1Cl)C(=O)NC1CCCCC1 (stereo not drawn) | 9.9% (inactive) | 
COc1ccc([N+](=O)[O-])cc1NC(=S)NC(C)=O | -13.8% (inactive) | 
Cc1cc(C)cc(N=C2NC(=O)CS2)c1 | -5.57% (inactive) | 
CC(C)Cc1cc(C(=O)N2CCCC(CO)(Cc3ccc(F)cc3)C2)no1 (stereo not drawn) | 1.04% (inactive) | 
Nc1ccc2nc(-c3cccs3)[nH]c2c1 |  | 11 µM (active)
O=C1CSC(=Nc2ccc(O)cc2)N1 |  | 17.6 µM (active)
O=C(O)c1ccc(-c2nnc(-c3ccccc3)o2)cc1 | -16.1% (inactive) | 
Cc1cccc(-n2nnc(C(=O)NCc3ccccc3Cl)c2N)c1 | -3.19% (inactive) | 
CCc1[nH]c(=O)c(C#N)c2c1CCCC2 | -1.25% (inactive) | 
Cc1ccc(C(=O)COC(=O)c2cc(=O)[nH]c3ccccc23)cc1 | -6.45% (inactive) | 
CC(Sc1nccn1C)C(=O)c1c(N)n(C)c(=O)n(C)c1=O (stereo not drawn) | 13% (inactive) | 
CC(=O)C1=CCC(c2ccccc2)N(S(=O)(=O)c2ccc(C)cc2)C1 (stereo not drawn) | -25.6% (inactive) | 
Nc1nc(CCOc2ccc(F)cc2)cs1 | -9.71% (inactive) | 
Fc1cccc(NC(=S)NNc2c3ccccc3nc3ccccc23)c1 | -12.2% (inactive) | 
CC(=O)Nc1ccc(Oc2nc(-c3ccccn3)nc3ccccc23)cc1 |  | 11 µM (active)
c1ccc(OCCSc2nnc3sc4ccccc4n23)cc1 |  | 20.6 µM (active)
Cc1cc(C)c(S(=O)(=O)N2CCCCC2C(=O)O)c(C)c1 (stereo not drawn) | -14% (inactive) | 

SMILES | activity change, negative = inhibition | AC50
CC(C)(C)N1[C@@H](CC(=O)O)c2cc(C(F)(F)F)ccc2S1(=O)=O | -0.988% (inactive) | 
CCN1CCN(C(=O)C2=CC(c3ccc(OC)cc3)=NS(=O)(=O)N2C)CC1 | -16.2% (inactive) | 
CN(C)/C=C(\C#N)C(=O)Nc1ccc(O)cc1F |  | 9.11 µM (active)
NC(=O)NN=C1CC2CC1C1C=CCC21 (stereo not drawn) | -12.3% (inactive) | 
O=C(Cc1ccccc1)NNC(=S)NC(=O)c1cccnc1 |  | > 39 µM (inactive)
CC(=O)c1cccc(OCC(=O)c2cc(C)n(-c3cc(C)on3)c2C)c1 |  | 12 µM (active)
CCNC(=O)C[C@H]1CC[C@@H]2[C@@H](COc3ccc(NC(C)=O)cc3C(=O)N2C)O1 | 4.3% (inactive) | 
Cc1ccc(C2=NS(=O)(=O)N(C)C(C(=O)NCc3ccccc3)=C2)cc1 | -8.53% (inactive) | 
COCCCNC(=O)C1CCN(S(=O)(=O)c2c(C)noc2/C=C\c2ccc(OC)cc2)CC1 |  | inactive
C[C@H]1CN([C@@H](C)CO)C(=O)c2c(c3ccccc3n2C)-c2ccccc2CO[C@H]1CN(C)C | 7.48% (inactive) | 
CC(=O)NC(Cc1ccccc1)C(=O)Oc1ccc2ccccc2c1 (stereo not drawn) | -8.77% (inactive) | 
C[C@H](CO)N1C[C@H](C)[C@@H](CN(C)C(=O)Nc2ccc(C(F)(F)F)cc2)Oc2ccc(NC(=O)C3CCCCC3)cc2C1=O | 2.5% (inactive) | 
CCOC(=O)N1CCC(c2cc(=O)n3[nH]c(-c4ccccc4)cc3n2)CC1 | -11.1% (inactive) | 
COc1cccc(C(=O)OCC(=O)Nc2cc(C)on2)c1OC | -16.1% (inactive) | 
COc1ccccc1C=C1SC(=S)NC1=O | -7.14% (inactive) | 
CCCc1[nH]c(=O)c(C#N)c2c1CCCC2 | -11.3% (inactive) | 
CC(=O)N(c1ccccc1C)S(=O)(=O)c1ccc(Cl)cc1 | -13.3% (inactive) | 
CCOC(=O)c1ccc[n+](CC(=O)c2ccc(NC(=O)c3ccccc3)cc2)c1 | -0.189% (inactive) | 
COC(=O)C1=C[C@@H](C(=O)OC)[C@@H]2C3=C(C(=O)[C@]2(C)NC(=O)c2ccccc2)[C@H](C)n2c(=O)n(C)c(=O)n2[C@@H]3C1 | -11.3% (inactive) | 
